Source: PubChem
Rows were chosen to be rich in hits. Some 4.1% of all compounds tested hit in one or more screens of this group.
hcDAF-12 act: H. contortus DAF-12 nuclear receptor activators, primary screen, cell-based, luminescence, HEK293, lit1-tk-luc reporter. AID 652067, 2013. 1.4% of 370,000 active. HEK293 hcDAF-12 lit1-tk-luc reporter; 0% DMSO, 100% Δ7-dafachronic acid. activation, % at 6.8 µM;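 active = activation above the mean of all tested compounds plus 3 SD, cut at about 5.5% in these data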;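 note: 100% = response to 3 µM Δ7-dafachronic acid high control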
DAX1 inh-1: DAX1 (NR0B1) inhibitors on StAR promoter, primary screen, cell-based, luminescence, SF-1 (NR5A1), full-length DAX-1; HEK293T StAR-luciferase reporter, SF-1/DAX-1 repression relief; inhibition, % at 6.8 µM; 1.1% of 370,000 active; AID 652010, 2013;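 active = inhibition above the mean over all tested compounds plus 3 SD, cut at about 3.6% in these data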;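 note: 0% = DAX-1 cells with DMSO and 100% = cells lacking DAX-1 with DMSO; higher inhibition means more luminescence from relief of DAX-1 repression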
ssDAF-12 act: S. stercoralis DAF-12 nuclear receptor activators, primary screen, cell-based, luminescence, HEK293, GRIP1 co-expression, lit1-tk-luc. HEK293 ssDAF-12/GRIP1 lit1-tk-luc reporter; % of 3 µM dafachronic acid response. activation, % at 6.8 µM. 1% of 370,000 active. Nuclear hormone receptor DAF-12 (Strongyloides stercoralis). AID 652126, 2013;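 active = activation above the mean over all tested compounds plus 3 SD, cut at about 0.9% in these data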;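 note: 0% = DMSO-only wells and 100% = 3 µM delta7-dafachronic acid wells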
DAX1 inh-2: DAX1 (NR0B1) inhibitors, primary screen, cell-based, HEK293, Gal4-DAX1, luciferase luminescence; AID 504766, 2011; Nuclear receptor subfamily 0 group B member 1 (Homo sapiens), P51843; 0.99% of 340,000 active; HEK293 Gal4-DAX1 luciferase reporter; inhibition, % at 6.75 µM;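 active = inhibition above the mean over all tested compounds plus 3 SD, cut at about 4.2% in these data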;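 note: 0% = DAX1-transfected cells with DMSO and 100% = empty-vector control cells with DMSO; inhibition shows as a rise in luminescence from relieved DAX1 repression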
hgDAF-12 ag: H. glycines DAF-12 receptor agonists, primary screen, cell-based, luminescence, HEK293, GAL4 fusion, UAS-luciferase. Nuclear hormone receptor DAF-12 (Heterodera glycines), GAL4 fusion. HEK293 GAL4-hgDAF12 UAS-luciferase reporter, agonist luminescence; normalized to butyrate control. activation, % at 6.8 µM. 1.8% of 370,000 active. AID 687014, 2013;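 active = activation above a cutoff set at the mean of all screened compounds plus 3 SD, cut at about 10% in these data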;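 note: 0% = DMSO wells and 100% = sodium butyrate wells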
DAX1 conf: DAX1 (NR0B1) inhibitors relieving SF-1 repression, confirmation, cell-based, luminescence, HEK293T, full-length DAX-1, SF-1 activated StAR promoter; AID 652134, 2013; shares compounds with DAX1 inh-1; inhibition, % at 6.8 µM; HEK293T StAR-promoter luciferase reporter, SF-1/DAX-1 repression; 87% of 2,400 active;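 active = inhibition above the average of every tested compound plus 3 SD, cut at about 3.8% in these data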;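 note: 0% = DAX-1 cells with DMSO and 100% = no DAX-1 control cells with DMSO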
Target sequence (P51843 whole entry, looked up): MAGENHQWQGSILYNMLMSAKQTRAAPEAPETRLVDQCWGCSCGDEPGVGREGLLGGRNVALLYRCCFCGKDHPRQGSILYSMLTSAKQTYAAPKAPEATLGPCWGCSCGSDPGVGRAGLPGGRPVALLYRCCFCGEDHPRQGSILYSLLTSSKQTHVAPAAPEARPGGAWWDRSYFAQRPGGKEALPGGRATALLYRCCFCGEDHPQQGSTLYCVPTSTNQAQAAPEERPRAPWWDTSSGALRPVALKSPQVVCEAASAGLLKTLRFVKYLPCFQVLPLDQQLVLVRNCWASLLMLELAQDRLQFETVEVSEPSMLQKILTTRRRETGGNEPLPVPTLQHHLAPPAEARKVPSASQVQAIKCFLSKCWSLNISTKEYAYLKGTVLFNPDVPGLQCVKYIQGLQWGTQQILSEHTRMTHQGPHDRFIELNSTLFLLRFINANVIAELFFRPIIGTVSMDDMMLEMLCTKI
SF1 AF2mut Luc: StAR reporter signal changes without DAX1, counter-screen for DAX1 inhibitor project, cell-based, luminescence, AF-2 mutant SF-1, transactivation. inhibition, % at 6.8 µM. shares compounds with DAX1 inh-1. HEK293 StAR-luciferase, SF-1 AF2 mutant. 78% of 2,400 active;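 active = inhibition above the mean of all tested compounds plus 3 SD, cut at about 3% in these data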;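 note: 0% = DAX-1 transfected cells with DMSO and 100% = cells without DAX-1 with DMSO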
The depositor's hits bear a star.

Screening O=C(Nc1cccc([N+](=O)[O-])c1)NC1CCCCCCC1 returned hcDAF-12 act 4, DAX1 inh-1 5.5*, ssDAF-12 act -1, DAX1 inh-2 1, hgDAF-12 ag 5, DAX1 conf 4.6* and SF1 AF2mut Luc 4.3*.
CCOc1ccc(NC(=O)NC2CCCCCCC2)cc1 was read as hcDAF-12 act 5, DAX1 inh-1 9.8*, ssDAF-12 act 0, DAX1 inh-2 3, hgDAF-12 ag 12*, DAX1 conf 9.0* and SF1 AF2mut Luc 4.0*.
For CCCn1nc(C(=O)NNC(=O)CCCOc2ccc(OC)cc2)c2ccccc2c1=O the results were hcDAF-12 act -1, DAX1 inh-1 0, ssDAF-12 act -2, DAX1 inh-2 3 and hgDAF-12 ag -2.
For C[C@H](O)[C@@H]1C(=O)N2CCc3c([nH]c4ccccc34)[C@@H]2C[C@@H]1N(C)Cc1ccc(Cl)cc1 the results were hcDAF-12 act 1, DAX1 inh-1 6.2*, ssDAF-12 act -1, DAX1 inh-2 0, hgDAF-12 ag 3, DAX1 conf 1 and SF1 AF2mut Luc 0.
Screening Cc1ccccc1OCC(=O)Nc1cccc(C(=O)O)c1 returned hcDAF-12 act 3, DAX1 inh-1 5.0*, ssDAF-12 act -1, DAX1 inh-2 -9, hgDAF-12 ag 11*, DAX1 conf 7.9* and SF1 AF2mut Luc 4.3*.
Screening CCOc1ccc(-n2nc3c(=O)n(CCN4CCCCC4)nc(C)c3c2C)cc1 returned hcDAF-12 act -3, DAX1 inh-1 -1, ssDAF-12 act -2, DAX1 inh-2 0 and hgDAF-12 ag 2.
`Nc1c(C(=O)C2CC2)sc2nc3c(cc12)CCC3` gave hcDAF-12 act 4, DAX1 inh-1 4.7*, ssDAF-12 act 0, DAX1 inh-2 3, hgDAF-12 ag 11*, DAX1 conf 9.8* and SF1 AF2mut Luc 10.0*.
Screening O=C(Nc1c(C(=O)N2CCC(N3CCCCC3)CC2)oc2ccccc12)c1ccc(F)cc1 returned hcDAF-12 act -2, DAX1 inh-1 8.1*, ssDAF-12 act -1, DAX1 inh-2 0, hgDAF-12 ag 0, DAX1 conf 7.6* and SF1 AF2mut Luc 3.
O=C(Nc1ccc2oc(=O)ccc2c1)c1ccccc1[N+](=O)[O-] was read as hcDAF-12 act 1, DAX1 inh-1 -2, ssDAF-12 act -1, DAX1 inh-2 1 and hgDAF-12 ag 0.
`O=C(Nc1ccccc1)c1ccc(F)cc1F` gave hcDAF-12 act 2, DAX1 inh-1 0, ssDAF-12 act 0, DAX1 inh-2 1 and hgDAF-12 ag 2.
Cc1ccnc(Nc2ccc(CCO)cc2)n1 was read as hcDAF-12 act 4, DAX1 inh-1 4.8*, ssDAF-12 act 0, hgDAF-12 ag 11*, DAX1 conf 9.5* and SF1 AF2mut Luc 5.6*.
`COC(=O)C1CCN(C(=O)c2ccc3nc(-c4cccc(OC)c4)oc3c2)CC1` gave hcDAF-12 act 2, DAX1 inh-1 4.8*, ssDAF-12 act 0, DAX1 inh-2 -1, hgDAF-12 ag 5, DAX1 conf 8.3* and SF1 AF2mut Luc 5.0*.
`Cc1ccc(S(=O)(=O)N(C)CCN(C)S(=O)(=O)c2ccc(C)cc2)cc1` gave hcDAF-12 act 0, DAX1 inh-1 0, ssDAF-12 act -1, DAX1 inh-2 1 and hgDAF-12 ag -1.
`CC(C)C[C@@H](CN1CCCC1CN1C(=S)NC[C@@H]1Cc1ccc(O)cc1)N1C[C@H](Cc2ccc(O)cc2)N(CC2CCCCCC2)C1=S` (stereo partly specified) gave hcDAF-12 act 0, DAX1 inh-1 6.3*, ssDAF-12 act -2, DAX1 inh-2 -1, hgDAF-12 ag 3, DAX1 conf 1 and SF1 AF2mut Luc 1.
`OC[C@@H]1CC[C@@H](Cc2ccc(-c3ccccc3)cc2)O1` gave hcDAF-12 act 4, DAX1 inh-1 5.6*, ssDAF-12 act 0, DAX1 inh-2 2, hgDAF-12 ag 10, DAX1 conf 6.7* and SF1 AF2mut Luc 4.8*.
For O=C(Nc1ccc(Br)cc1)NC1CCCCCCC1 the results were hcDAF-12 act 1, DAX1 inh-1 5.1*, ssDAF-12 act 0, DAX1 inh-2 2, hgDAF-12 ag 11*, DAX1 conf 9.1* and SF1 AF2mut Luc 6.0*.
CC(C)C[C@@H](CN1CCC[C@@H]1CN1C(=S)NC[C@@H]1Cc1ccc(O)cc1)N1C[C@H](Cc2ccc(O)cc2)N(CCc2ccccc2)C1=S was read as hcDAF-12 act 0, DAX1 inh-1 4.7*, ssDAF-12 act -2, hgDAF-12 ag -1, DAX1 conf -1 and SF1 AF2mut Luc 1.
Screening NC(=O)c1ccccc1NC(=O)CN1CCN(Cc2ccccc2)CC1 returned hcDAF-12 act 1, DAX1 inh-1 0, ssDAF-12 act -1, DAX1 inh-2 0 and hgDAF-12 ag 1.
For O=C(O/N=C(\c1ccccc1)c1ccncc1)c1ccccc1Cl the results were hcDAF-12 act 1, DAX1 inh-1 0, ssDAF-12 act -1, DAX1 inh-2 0 and hgDAF-12 ag -1.
O=C(CN1CCN(c2ccccc2)CC1)Nc1ccccc1C(=O)NCCc1ccccc1 was read as hcDAF-12 act 5.8*, DAX1 inh-1 4.7*, ssDAF-12 act 1, DAX1 inh-2 3, hgDAF-12 ag 7, DAX1 conf 6.7* and SF1 AF2mut Luc 4.8*.
Screening O=C(CS(=O)(=O)Cc1ccccc1)N1CCc2ccccc21 returned hcDAF-12 act 3, DAX1 inh-1 2, ssDAF-12 act 0, DAX1 inh-2 0 and hgDAF-12 ag 5.
Screening O=C(NC(=S)NN1CCOCC1)c1cc(Br)ccc1Cl returned hcDAF-12 act 1, DAX1 inh-1 5.2*, ssDAF-12 act -1, DAX1 inh-2 0, hgDAF-12 ag 0, DAX1 conf 0 and SF1 AF2mut Luc 0.
